According to PubChem BioAssay (NCATS):
Records with an inconclusive call do not appear. The source made the active and inactive calls. Unless noted, the call rests on the fitted dose curve; in most records, active means well fitted curve in either direction with a large enough effect (not every such curve was filed as active); inconclusive means small, poorly fitted or top-dose-only effect, or another doubt; inactive means flat fitted curve, though single readings scatter.

Key:
[1] = AP1 Signaling Pathway (AID 357); conditions: ME-180 AP-1-bla reporter, EGF-induced, beta-lactamase ratio, 5 h; at 17.2 µM (top of the series) unless noted;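 further: ME-180 reporter cells stimulated with EGF at its EC50 level; on the % scale 0 is the no-effect control and ±100 the full control effect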
Outline: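 Modulation of EGF-driven AP-1 transcription was assessed with a beta-lactamase reporter in ME-180 cells. Compound and EC50 EGF were co-incubated 5 hours at 37 °C before 2.5-hour CCF4 loading at room temperature and dual-emission reading.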

[2] = target: Cytochrome P450 1A2 (Homo sapiens) (UniProt P05177); test: p450-cyp1a2 (AID 410; calls by dose curve; further: potency means the concentration at half of the fitted maximal effect;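 on activity change, negative = inhibition: -100% = full effect of reference inhibitor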)
Cytochrome P450 1A2 (Homo sapiens), sequence (P05177 whole entry, looked up): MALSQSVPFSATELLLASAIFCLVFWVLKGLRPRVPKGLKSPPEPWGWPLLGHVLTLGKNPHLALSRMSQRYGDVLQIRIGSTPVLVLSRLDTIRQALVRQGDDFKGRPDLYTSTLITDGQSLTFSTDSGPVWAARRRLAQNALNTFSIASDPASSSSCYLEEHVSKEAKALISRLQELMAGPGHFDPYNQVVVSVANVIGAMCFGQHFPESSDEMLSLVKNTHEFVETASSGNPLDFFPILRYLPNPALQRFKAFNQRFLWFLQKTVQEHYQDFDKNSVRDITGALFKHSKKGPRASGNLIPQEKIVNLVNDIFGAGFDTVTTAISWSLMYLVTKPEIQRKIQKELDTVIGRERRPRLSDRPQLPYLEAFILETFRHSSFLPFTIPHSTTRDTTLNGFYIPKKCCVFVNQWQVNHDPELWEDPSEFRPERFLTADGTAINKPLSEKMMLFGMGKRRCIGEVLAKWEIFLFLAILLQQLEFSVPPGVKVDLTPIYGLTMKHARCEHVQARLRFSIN
Outline: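 Luminescent readout of luciferin formed from Luciferin-ME by human CYP1A2; data normalized against complete inhibition by 57 uM furafylline. Enzyme 20nM, substrate 100uM at Km, 100mM KPO4 buffer, 60 min reaction at room temperature.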

[3] = target: Glucocorticoid receptor (Homo sapiens) (UniProt P04150); test: GR-GFP Redistribution (AID 450;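 active means compounds whose dose series gives a full or clear partial fitted curve of increased nuclear translocation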; further: potency means the concentration at half of the fitted maximal effect)
Glucocorticoid receptor (Homo sapiens), sequence (P04150 whole entry, looked up, the tested form may be a part): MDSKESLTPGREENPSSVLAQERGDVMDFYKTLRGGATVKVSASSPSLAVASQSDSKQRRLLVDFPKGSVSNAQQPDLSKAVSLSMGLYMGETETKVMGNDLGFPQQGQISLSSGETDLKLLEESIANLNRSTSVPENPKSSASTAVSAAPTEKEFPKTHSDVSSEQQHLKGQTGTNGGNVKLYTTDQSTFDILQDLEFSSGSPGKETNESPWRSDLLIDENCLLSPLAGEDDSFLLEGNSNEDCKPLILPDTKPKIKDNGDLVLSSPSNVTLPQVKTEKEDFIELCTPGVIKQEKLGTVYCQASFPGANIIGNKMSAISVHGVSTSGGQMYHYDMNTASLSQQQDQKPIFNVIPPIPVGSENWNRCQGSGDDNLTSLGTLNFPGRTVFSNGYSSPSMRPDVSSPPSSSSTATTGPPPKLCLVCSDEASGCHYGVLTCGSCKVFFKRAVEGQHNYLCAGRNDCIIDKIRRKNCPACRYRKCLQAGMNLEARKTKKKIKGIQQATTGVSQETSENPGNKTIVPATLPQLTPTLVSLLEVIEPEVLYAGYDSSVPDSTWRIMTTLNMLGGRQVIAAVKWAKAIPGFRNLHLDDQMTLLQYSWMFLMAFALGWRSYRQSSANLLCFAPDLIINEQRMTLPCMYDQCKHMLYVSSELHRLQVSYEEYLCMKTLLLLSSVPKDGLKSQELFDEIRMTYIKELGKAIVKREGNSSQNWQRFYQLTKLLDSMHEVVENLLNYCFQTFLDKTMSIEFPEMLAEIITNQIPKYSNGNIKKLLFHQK

[4] = target: Glucocorticoid receptor (Homo sapiens) (UniProt P04150); test: GR-EFC Redistribution (AID 451; calls by dose curve; further: potency means the concentration at half of the fitted maximal effect); conditions: CHO-K1 GR-EFC translocation, beta-gal luminescence, 2 h
Outline: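 CHO-K1 cells stably expressing nuclear-localized β-gal enzyme acceptor and GR fused C-terminally to the enzyme donor fragment; ligand-driven nuclear translocation restores β-gal by complementation. Compounds titrated up to 46 uM final, 2 h at 37 °C; luminescence read.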

[5] = target: Mitogen-activated protein kinase 10 (Mus musculus) (UniProt Q61831); test: JNK3 AlphaScreen Assay (AID 530);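 further: kinase came from lysate of stimulated human HepG2 cells; signal reports phosphorylation of biotinylated GST-cJun 1-79 at Ser73 with 10 µM ATP; on the % scale 0 is the no-effect control and ±100 the full control effect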
Outline: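 Inhibitors reduce antibody binding to phosphorylated biotin-cJun, lowering AlphaScreen luminescence. Lysates from HepG2 cells pre-activated by IL-1beta plus TNF-alpha supplied JNK3; compounds were titrated.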

[6] = target: 3',5'-cyclic-AMP phosphodiesterase 4B (Homo sapiens) (UniProt Q07343); test: qHTS Assay for Inhibitors of PDE-IV (AID 607; active means well fitted activation curve with a large enough effect in the main read-out, with a control signal flat, not every such curve was filed as active; further: % of control where 0% means no effect)
3',5'-cyclic-AMP phosphodiesterase 4B (Homo sapiens), sequence (Q07343 whole entry, looked up): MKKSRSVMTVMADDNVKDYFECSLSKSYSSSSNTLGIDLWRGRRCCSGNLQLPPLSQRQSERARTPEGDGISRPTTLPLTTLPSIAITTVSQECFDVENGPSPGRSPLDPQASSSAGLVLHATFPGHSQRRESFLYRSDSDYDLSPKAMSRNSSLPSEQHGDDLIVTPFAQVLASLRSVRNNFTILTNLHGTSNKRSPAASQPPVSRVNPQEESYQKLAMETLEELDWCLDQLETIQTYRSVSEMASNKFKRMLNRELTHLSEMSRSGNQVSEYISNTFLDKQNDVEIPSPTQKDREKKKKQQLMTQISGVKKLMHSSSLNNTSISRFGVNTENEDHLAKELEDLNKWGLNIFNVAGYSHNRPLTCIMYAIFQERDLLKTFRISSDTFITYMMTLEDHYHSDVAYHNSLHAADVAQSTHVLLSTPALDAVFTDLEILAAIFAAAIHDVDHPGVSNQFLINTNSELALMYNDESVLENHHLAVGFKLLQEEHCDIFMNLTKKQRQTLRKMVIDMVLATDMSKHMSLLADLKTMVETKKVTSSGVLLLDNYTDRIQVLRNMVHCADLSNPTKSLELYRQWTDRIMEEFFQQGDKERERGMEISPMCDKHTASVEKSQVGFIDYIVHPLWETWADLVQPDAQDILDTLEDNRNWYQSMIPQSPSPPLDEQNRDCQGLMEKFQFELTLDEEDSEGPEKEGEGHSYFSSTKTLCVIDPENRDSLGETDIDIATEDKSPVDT
Outline: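 Live HEK293 cells with a modified cyclic nucleotide-gated (CNG) channel report intracellular cAMP via membrane-potential dye fluorescence (ex 535/em 590 nm). Endogenous PDE-IV was targeted. Compounds were tested at up to 22.9 uM final; RO 20-1724 100 uM served as control.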

[7] = target: Cytochrome P450 2C19 (Homo sapiens) (UniProt P33261); test: qHTS Assay for Inhibitors and Substrates of Cytochrome P450 2C19 (AID 899; active means well fitted curve in the direction sought with a large enough effect; an effect the other way counts as inactive or inconclusive; further: potency means the concentration at half of the fitted maximal effect; nearly all actives have a fitted effect of over 60% in size)
Cytochrome P450 2C19 (Homo sapiens), sequence (P33261 whole entry, looked up): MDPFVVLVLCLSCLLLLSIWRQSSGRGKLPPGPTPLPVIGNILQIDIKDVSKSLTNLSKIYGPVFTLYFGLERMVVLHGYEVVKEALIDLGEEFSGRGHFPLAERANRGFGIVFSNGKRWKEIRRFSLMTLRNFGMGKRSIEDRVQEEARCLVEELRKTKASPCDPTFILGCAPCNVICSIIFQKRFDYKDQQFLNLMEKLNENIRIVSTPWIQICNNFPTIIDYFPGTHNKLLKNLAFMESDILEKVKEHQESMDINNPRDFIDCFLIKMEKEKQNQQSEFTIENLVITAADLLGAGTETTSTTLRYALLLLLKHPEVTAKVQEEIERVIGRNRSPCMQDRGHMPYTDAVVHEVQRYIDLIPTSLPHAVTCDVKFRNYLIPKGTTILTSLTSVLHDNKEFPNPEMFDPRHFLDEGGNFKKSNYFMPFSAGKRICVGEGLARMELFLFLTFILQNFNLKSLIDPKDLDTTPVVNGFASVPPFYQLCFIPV
Outline: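 Human CYP2C19 (5nM) with Luciferin-H EGE at 10uM (its KM) in 50mM KPO4 was preincubated with compound for 10 min at 37C. NADPH regeneration started a 60 min 37C reaction. Luciferin was read by luminescence, normalized to 57uM ketoconazole.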

[8] = NFAT Signaling Pathway (AID 444); conditions: Jurkat NFAT-bla M1, carbachol, beta-lactamase ratio, 5 h; at 17.2 µM (top of the series) unless noted;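 further: carbachol stimulus at about its EC50 of 1 µM final; on the % scale 0 is the no-effect control and ±100 the full control effect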
Outline: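 Jurkat cells carrying an NFAT-driven β-lactamase reporter and co-transfected muscarinic M1 receptor were treated with compound plus carbachol (1 uM final, an EC50 level) for 5 h at 37 °C. CCF4 loading followed for 1 h at RT; 460/530 nm ratio gave %activity.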

[9] = Stat Signaling Pathway (AID 446); conditions: ME-180 (cervical carcinoma) SIE beta-lactamase reporter, IL-6 stimulated, 5 h; at 17.2 µM (top of the series) unless noted;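 further: ME-180 cervical cancer cells given 40 pM IL-6 alongside compound; SIE-controlled beta-lactamase reporter measured as 460/530 nm FRET emission ratio; on the % scale 0 is the no-effect control and ±100 the full control effect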
Outline: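 IL-6/STAT signaling read in ME-180 cells via an SIE beta-lactamase reporter. Stimulus was 40 pM IL-6 (its AC50) for 5 hrs, so both activation and inhibition register.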

[10] = target: Guanine nucleotide-binding protein G(i) subunit alpha-1 (Homo sapiens) (UniProt P63096); test: qHTS Assay for Inhibitors of RGS12 GoLoco Motif Activity (Green Fluorophore) (AID 879; active means well fitted curve in the direction sought with a large enough effect; an effect the other way counts as inactive or inconclusive;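 further: 0% = labeled peptide with Gαi1 and full inhibition = labeled peptide alone without protein; negative values mean loss of peptide binding seen as reduced polarization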)
Guanine nucleotide-binding protein G(i) subunit alpha-1 (Homo sapiens), sequence (P63096 whole entry, looked up): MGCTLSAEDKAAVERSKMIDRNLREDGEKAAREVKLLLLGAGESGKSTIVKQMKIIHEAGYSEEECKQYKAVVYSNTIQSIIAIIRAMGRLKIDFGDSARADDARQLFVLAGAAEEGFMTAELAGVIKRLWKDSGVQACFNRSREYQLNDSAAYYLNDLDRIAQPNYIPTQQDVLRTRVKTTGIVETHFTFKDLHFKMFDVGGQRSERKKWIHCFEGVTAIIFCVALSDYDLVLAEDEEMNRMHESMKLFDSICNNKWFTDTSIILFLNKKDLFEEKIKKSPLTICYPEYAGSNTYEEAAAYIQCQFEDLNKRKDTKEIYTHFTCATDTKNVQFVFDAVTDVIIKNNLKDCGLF
Outline: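 Fluorescence polarization assay: 50 nM Gαi1 with 10 nM FITC-labeled RGS12 GoLoco peptide in 10 mM Tris pH 7.5, 150 mM NaCl, 0.1 mM GDP, 0.05% NP40, 10 min at room temperature with compound.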

[11] = qHTS Assay for Identification of Small Molecule Antagonists for NFkB Signaling Pathway (AID 895; active means well fitted inhibition curve with a large enough effect in the signal ratio, with a control signal flat, not every such curve was filed as active; the % refers to the signal ratio; further: potency means the concentration at half of the fitted maximal effect)
Outline: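 NFkB-bla ME-180 cervical carcinoma cells with beta-lactamase reporter under NFkB response element; compounds added, then TNF alpha at 10 pM final (EC50), 5 h at 37 C. LiveBLAzer substrate 2 h, room temperature; emission 460/530 nm at 405 nm excitation.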

[12] = qHTS Assay for Identification of Small Molecule Agonists for Thrombopoietin (TPO) Signaling Pathway (AID 917; active means well fitted curve in the direction sought with a large enough effect; an effect the other way counts as inactive or inconclusive; further: on the % scale 0 is the no-effect control and ±100 the full control effect)
Outline: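 We measured Glycoprotein IIb promoter–luciferase output in IL-3-starved Ba/F3 murine cells expressing the human TPO receptor after 24 hrs at 37 C with compounds and 26 pM TPO.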

[13] = target: Muscarinic acetylcholine receptor M1 (Rattus norvegicus) (UniProt P08482); test: qHTS Assay for Antagonists of Acetylcholine Muscarinic M1 Receptor: Measurement of IP-One Response (AID 944; active means well fitted curve in the direction sought with a large enough effect; an effect the other way counts as inactive or inconclusive; further: nearly all actives have a fitted effect of over 75% in size)
Outline: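 M1-CHO (rat), 2000 cells/well, overnight recovery; cpd 10 min; carbachol EC80 (200 nM), 30 min, HEPES buffer + 50 mM LiCl pH 7.4; IP-One HTRF, Ex 337, Em 620/665 nm.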

[14] = target: Pyruvate kinase (Leishmania mexicana) (UniProt Q27686); test: qHTS Validation Assay for Inhibitors of Leishmania Mexicana Pyruvate Kinase (AID 945; active means well fitted curve in the direction sought with a large enough effect; an effect the other way counts as inactive or inconclusive;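 further: 0% = DMSO only neutral control wells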)
Pyruvate kinase (Leishmania mexicana), sequence (Q27686 2-499 E452W): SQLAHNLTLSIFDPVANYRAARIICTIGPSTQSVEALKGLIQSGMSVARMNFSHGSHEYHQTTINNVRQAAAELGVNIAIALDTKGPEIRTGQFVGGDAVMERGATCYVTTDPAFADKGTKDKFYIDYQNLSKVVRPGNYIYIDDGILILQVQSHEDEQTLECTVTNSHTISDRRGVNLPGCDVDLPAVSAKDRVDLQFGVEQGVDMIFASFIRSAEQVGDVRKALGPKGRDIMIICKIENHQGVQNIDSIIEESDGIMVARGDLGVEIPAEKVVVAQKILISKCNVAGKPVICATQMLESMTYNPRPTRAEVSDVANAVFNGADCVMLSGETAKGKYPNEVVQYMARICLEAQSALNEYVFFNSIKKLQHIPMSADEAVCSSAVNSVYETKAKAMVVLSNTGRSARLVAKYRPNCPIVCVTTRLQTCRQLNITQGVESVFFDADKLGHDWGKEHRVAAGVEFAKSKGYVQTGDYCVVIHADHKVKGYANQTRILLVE
Outline: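 Read-out: luminescence from PKLight stop/detection reagent, data normalized to DMSO. Reaction: 0.2 nM E451W LmPYK, 0.5 mM PEP, 0.1 mM ADP, pH 7.2, 1 h room temperature.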

[15] = target: Pyruvate kinase PKM (Homo sapiens) (UniProt P14618); test: qHTS Assay for Activators of Human Muscle Pyruvate Kinase (AID 954; active means well fitted curve in the direction sought with a large enough effect, not every such curve was filed as active;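 further: 0% = uninhibited enzyme and -100% = no enzyme or full thiadiazolimine inhibition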)
Pyruvate kinase PKM (Homo sapiens), sequence (P14618 whole entry, looked up): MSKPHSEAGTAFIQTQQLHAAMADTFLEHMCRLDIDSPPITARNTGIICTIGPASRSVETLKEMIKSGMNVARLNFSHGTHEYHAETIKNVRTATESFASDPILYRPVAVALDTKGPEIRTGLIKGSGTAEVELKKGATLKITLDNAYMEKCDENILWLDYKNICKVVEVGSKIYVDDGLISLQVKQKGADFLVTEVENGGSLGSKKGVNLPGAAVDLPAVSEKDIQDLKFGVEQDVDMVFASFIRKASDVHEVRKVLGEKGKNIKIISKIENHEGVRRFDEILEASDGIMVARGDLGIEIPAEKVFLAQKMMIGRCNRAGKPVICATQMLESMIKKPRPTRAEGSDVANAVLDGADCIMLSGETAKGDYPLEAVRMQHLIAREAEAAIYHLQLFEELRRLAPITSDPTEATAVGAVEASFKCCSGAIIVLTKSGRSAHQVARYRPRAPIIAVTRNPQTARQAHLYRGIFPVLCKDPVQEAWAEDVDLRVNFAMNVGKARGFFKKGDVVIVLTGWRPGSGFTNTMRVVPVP
Outline: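 Enzyme was run at intermediate activity so both inhibitors and activators could be detected. ATP formed from ADP and PEP by 0.1 nM human PKM2 during a 1 h room-temperature incubation was quantified by coupled luciferase luminescence.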

[16] = target: Alpha-galactosidase A (Homo sapiens) (UniProt P06280); test: Counterscreen for Glucocerebrosidase Inhibitors: qHTS Assay for Human alpha-Galactosidase at pH 4.5 (AID 992; active means well fitted curve in the direction sought with a large enough effect; an effect the other way counts as inactive or inconclusive; further: 0% is about no effect)
Alpha-galactosidase A (Homo sapiens), sequence (P06280 whole entry, looked up): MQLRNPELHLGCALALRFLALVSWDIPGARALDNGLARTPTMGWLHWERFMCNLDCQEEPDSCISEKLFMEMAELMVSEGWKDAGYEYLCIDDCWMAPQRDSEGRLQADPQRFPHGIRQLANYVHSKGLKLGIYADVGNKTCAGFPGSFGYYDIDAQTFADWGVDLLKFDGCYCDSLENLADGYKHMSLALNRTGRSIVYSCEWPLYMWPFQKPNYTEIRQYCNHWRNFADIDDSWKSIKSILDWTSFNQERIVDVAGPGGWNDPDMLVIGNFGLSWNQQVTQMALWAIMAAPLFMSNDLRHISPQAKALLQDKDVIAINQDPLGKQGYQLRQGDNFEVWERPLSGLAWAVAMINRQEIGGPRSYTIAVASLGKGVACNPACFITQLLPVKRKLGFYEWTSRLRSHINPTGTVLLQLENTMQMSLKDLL
Outline: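 Read-out is 4-methylumbelliferone fluorescence (365 nm excitation, 440 nm emission) after a pH 10 NaOH/glycine stop. Reactions held 2 nM enzyme and 80 uM substrate at pH 4.5 for 20 min at room temperature.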

[17] = target: alpha-glucosidase (Oryza sativa, rice) (UniProt Q653V4); test: Counterscreen for Glucocerebrosidase Inhibitors: qHTS Assay for Rice alpha-Glucosidase at pH 5.0 (AID 997; active means well fitted curve in the direction sought with a large enough effect; an effect the other way counts as inactive or inconclusive;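 further: 0% = full activity with enzyme and -100% = basal without enzyme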)
Outline: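 Rice alpha-glucosidase (4 nM final) with 400 uM 4-methylumbelliferyl-alpha-D-glucopyranoside in citrate buffer pH 5.0, 20 min at room temperature, stopped at pH 10; fluorescence 365/440 nm, compounds 0.7 nM–77 uM, AC50 from Hill fits.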

[18] = target: Cytochrome P450 2C9 (Homo sapiens) (UniProt P11712); test: qHTS Assay for Inhibitors and Substrates of Cytochrome P450 2C9 (AID 883; active means well fitted curve in the direction sought with a large enough effect; an effect the other way counts as inactive or inconclusive; further: on the % scale 0 is the no-effect control and ±100 the full control effect; nearly all actives have a fitted effect of over 60% in size)
Cytochrome P450 2C9 (Homo sapiens), sequence (P11712 whole entry, looked up): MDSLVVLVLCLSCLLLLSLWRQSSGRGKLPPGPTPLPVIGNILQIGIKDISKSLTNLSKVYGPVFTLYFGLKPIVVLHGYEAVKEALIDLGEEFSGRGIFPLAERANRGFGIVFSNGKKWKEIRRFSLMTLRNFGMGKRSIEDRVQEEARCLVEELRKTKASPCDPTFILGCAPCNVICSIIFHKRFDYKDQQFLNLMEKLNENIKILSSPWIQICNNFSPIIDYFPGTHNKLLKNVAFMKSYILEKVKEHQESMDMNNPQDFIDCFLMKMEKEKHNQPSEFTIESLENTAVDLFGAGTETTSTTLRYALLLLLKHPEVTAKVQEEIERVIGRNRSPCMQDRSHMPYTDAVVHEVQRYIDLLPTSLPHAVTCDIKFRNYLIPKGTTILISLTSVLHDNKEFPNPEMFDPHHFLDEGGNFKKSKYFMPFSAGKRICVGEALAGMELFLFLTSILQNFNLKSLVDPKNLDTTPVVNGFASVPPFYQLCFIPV
Outline: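 Human CYP2C9 (10nM) hydroxylated Luciferin-H (100uM, at its KM) to luciferin in 25mM KPO4. Compound was preincubated 10 min at 37C, then NADPH regeneration started a 60 min reaction at 37C. Luminescence was read after detection reagent, normalized to 57uM sulphaphenazole.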

[19] = target: Cytochrome P450 2D6 (Homo sapiens) (UniProt P10635); test: qHTS Assay for Inhibitors and Substrates of Cytochrome P450 2D6 (AID 891; active means well fitted curve in the direction sought with a large enough effect; an effect the other way counts as inactive or inconclusive;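 further: luciferin methyl ether substrate demethylated by CYP2D6 with NADPH regeneration; on the % scale 0 is the no-effect control and ±100 the full control effect; nearly all actives have a fitted effect of over 60% in size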)
Outline: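 Human CYP2D6 (5 nM) with 30 uM Luciferin-ME EGE (at Km) in 100 mM KPO4, compound preincubated 10 min, then NADPH regeneration system for 60 min at room temperature. Luciferin read by luminescence; normalized to 1.43 uM quinidine.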

N=C1[C@@H](O)[C@]2(I)c3ccccc3N3C(=N)[C@H](O)[C@@H]4c5ccccc5N1[C@@H]4[C@@H]32
active: Potency [2] 2.51 µM | Potency [7] 3.16 µM
inactive: activity change, negative = inhibition [1] 9.35% [at 7.69 µM] | Potency [3] > 46 µM | Potency [4] > 9.22 µM | activity change, negative = inhibition [5] -25.9% [at 11.4 µM] | Potency [6]

Cc1nnc2n(-c3ccccc3)c(=O)c3c4c(sc3n12)COC(C)(C)C4
inactive: activity change, negative = inhibition [1] 4.08% | activity change, negative = inhibition [8] -10.7% | activity, negative = inhibition [9] -0.141% | Potency [3] > 20.6 µM

COc1ccc(-c2onc(C)c2-c2ccccc2)c(O)c1
inactive: activity change, negative = inhibition [1] -16.7% | activity change, negative = inhibition [8] 9.81% | activity, negative = inhibition [9] -25.2% | Potency [3] > 20.6 µM

C[C@@]12CCC(=O)C=C1CC[C@@H]1[C@@H]2[C@H](O)C[C@]2(C)[C@@H]1CC[C@]2(O)C(=O)COC(=O)CCC(=O)O
inactive: activity change, negative = inhibition [1] -0.329% [at 38 µM] | Potency [2] | activity, negative = inhibition [9] -14.6% [at 38 µM] | Potency [5] | Potency [6] | outcome [10] | Potency [12] | Potency [13] | Potency [14] | outcome [15] | outcome [16] | outcome [17]
active: Potency [3] 0.112 µM | Potency [4] 1.12 µM | Potency [11] 0.224 µM

CO[C@H]1C=CO[C@@]2(C)Oc3c(C)c(O)c4c(O)c(c(C=NN5CCN(C)CC5)c(O)c4c3C2=O)NC(=O)C(C)=CC=C[C@H](C)[C@H](O)[C@@H](C)[C@@H](O)[C@@H](C)[C@H](OC(C)=O)[C@@H]1C
inactive: activity change, negative = inhibition [1] -3.11% | activity change, negative = inhibition [8] 18.4% | activity, negative = inhibition [9] 1.14%

OC[C@@H]1O[C@@H](n2cnc3c(NCCc4ccccc4)ncnc32)[C@@H](O)[C@H]1O
inactive: activity change, negative = inhibition [1] -4.22% [at 38 µM] | Potency [2] | activity, negative = inhibition [9] 0.109% [at 38 µM] | Potency [3] > 46 µM | Potency [4] > 46 µM | Potency [5] | Potency [6] | Potency [18] | Potency [19]

CO[C@H]1C[C@@H]2CC[C@@H](C)[C@@](O)(O2)C(=O)C(=O)N2CCCC[C@H]2C(=O)O[C@H]([C@H](C)C[C@@H]2CC[C@@H](O)[C@H](OC)C2)CC(=O)[C@H](C)C=C(C)[C@@H](O)[C@@H](OC)C(=O)[C@H](C)C[C@H](C)C=CC=CC=C1C
inactive: activity change, negative = inhibition [1] 6.13% | activity change, negative = inhibition [8] 24.7% | activity, negative = inhibition [9] -28.8%

CN1CCc2c(c3c(n2C)CCN(C)[C@@H]3c2cccnc2)[C@H]1c1cccnc1
inactive: activity change, negative = inhibition [1] 5.56% | activity change, negative = inhibition [8] 8.24% | activity, negative = inhibition [9] 9.53%

CCCCCCCCCCCCCCCCCCOC[C@@H](COP(=O)([O-])OCC[N+](C)(C)C)OC
inactive: activity change, negative = inhibition [1] 29% [at 38 µM] | Potency [2] | activity, negative = inhibition [9] 4.35% [at 38 µM] | Potency [3] > 46 µM | Potency [4] > 46 µM | Potency [5] | Potency [6] | outcome [10] | Potency [12] | Potency [14] | outcome [15] | outcome [16] | outcome [17]
